# What was measured:
# Conditions in all cases: concentration: 1 μM, replicates: in singlicate; n = 1
# LCK = system: LCK
# LIMK1 = system: LIMK1
# LIMK2 = system: LIMK2
# LKB1 = system: T1, LKB1
# T1 construct: gene STK11
# LOK = system: T2, LOK
# T2 construct: gene STK10
# LRRK2 = system: LRRK2
# LTK = system: LTK
# LYN = system: LYN
# LZK = system: T3, LZK
# T3 construct: gene MAP3K13
# MAK = system: MAK
# 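Also: KINOMEscan kinase panel screen.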
Structure (SMILES),%Inh (LCK) [%],%Inh (LIMK1) [%],%Inh (LIMK2) [%],%Inh (LKB1) [%],%Inh (LOK) [%],%Inh (LRRK2) [%],%Inh (LTK) [%],%Inh (LYN) [%],%Inh (LZK) [%],%Inh (MAK) [%]
Cc1cccc(Nc2nc(N[C@H]3CCNC3)ncc2C(N)=O)c1.Cl [GSK2197149],40,0,0,8,0,56,0,26,0,11
FC(F)(F)c1ccc(/C=C/c2cncnc2Nc2ccc3[nH]c(Cc4ccccc4)nc3c2)cc1 [GW709199],9,0,0,0,13,0,0,1,0,18
Cl.Cl.NCC(NCc1ccc(-c2ccnc3[nH]ccc23)s1)c1ccccc1 (stereo not shown) [GSK1321565],16,0,20,82,29,10,31,0,40,0
O=C(Nc1cccc(-c2nn3ccccc3c2-c2ccnc(Nc3cccc(C(F)(F)F)c3)n2)c1)c1c(F)cccc1F [GSK292658],95.2,0,5,0,80,1,3,72,0,25
NCCCC(NC(=O)c1cc(Br)c(-c2ccnc3[nH]ccc23)s1)c1ccccc1.O=C(O)C(F)(F)F.O=C(O)C(F)(F)F (stereo not shown) [GSK1287544],9,6,6,0,0,42,0,0,0,34
COc1cc(Nc2nccc(-c3c(-c4cccc(NC(=O)c5c(F)cccc5F)c4)nn4ccccc34)n2)cc(OC)c1OC [GSK323521],23,2,12,0,85,0,26,28,0,9
C[C@@H](Oc1cc(-n2cnc3cc(-c4ccnc(NCCS(C)(=O)=O)c4)ccc32)sc1C(N)=O)c1ccccc1Cl [GSK907232],67,0,4,0,99.1,44,0,0,0,0
O=C(O)C(F)(F)F.O=C(O)C(F)(F)F.O=c1[nH]ccc2nc(N[C@@H]3CCCNC3)nc(Nc3ccc(S(=O)(=O)N4CCOCC4)cc3)c12 [GSK2177277],78,0,0,92.1,78,88,79,73,59,0
COc1ccc(-c2coc3ccc(-c4nnc(SCc5ccc(OC)c(C(F)(F)F)c5)o4)cc23)cc1,0,25,12,0,24,0,27,0,0,22
CCn1c(-c2nonc2N)nc2c(C#CC(C)(C)O)ncc(OCCCCN)c21.O=C(O)C(F)(F)F.O=C(O)C(F)(F)F [GSK507274],0,0,0,0,0,45,0,0,0,88
COc1cc(Nc2nccc(N3CCC(NC(=O)Nc4cccc(C(C)=O)c4)C3)n2)cc(OC)c1OC (stereo not shown) [GSK1379753],15,51,43,0,20,0,100,60,0,30
CN1CCN(CCCNc2nccc(-c3c(-c4ccc(F)cc4)nn4cc(C(F)(F)F)ccc34)n2)CC1 [GW621581],36,0,0,5,0,69,0,0,0,3
c1ccc(-c2n[nH]cc2Nc2ccnc3ccccc23)nc1 [GW694077],0,0,13,94,0,78,0,0,0,0
Cl.Cl.NCC(NC(=O)c1cc(-c2ccccc2)c(-c2ccnc3[nH]ccc23)s1)c1ccccc1 (stereo not shown) [GSK1321561],87,0,0,0,0,0,21,66,0,23
CC(C)c1nc(-c2cccc(NS(=O)(=O)c3c(F)cccc3F)c2F)c(-c2ccnc(Nc3ccc(N4CCOCC4)nc3)n2)s1 [GSK2008607],99.8,99.9,100,9,99.8,0,0,98.5,95.8,100
Cn1cc(-c2ccc3c(c2)CCN3C(=O)Cc2cccc(F)c2)c2c(N)ncnc21 [GSK2603358],46,0,0,0,91.9,0,33,0,37,27
c1ccc(Oc2ccc(Nc3ccnc4cc(-c5ccc(CNCCN6CCOCC6)o5)ccc34)cc2)nc1 [GW567145],78,0,0,20,30,20,0,28,32,0
COc1ccc(Nc2nccc(N3CCC(NC(=O)Nc4cccc(OC)c4)C3)n2)cc1 (stereo not shown) [GSK1379742],13,4,0,0,0,14,0,0,0,17
CC(=O)N1CCN(c2ccc(Nc3nccc(-c4sc(C(C)C)nc4-c4cccc(NS(=O)(=O)c5cccc(Cl)c5)c4)n3)cn2)CC1 [GSK1660437],98.6,98.4,100,0,96.8,24,23,74,29,35

Structure (SMILES),%Inh (LCK) [%],%Inh (LIMK1) [%],%Inh (LIMK2) [%],%Inh (LKB1) [%],%Inh (LOK) [%],%Inh (LRRK2) [%],%Inh (LTK) [%],%Inh (LYN) [%],%Inh (LZK) [%],%Inh (MAK) [%]
c1ccc(-c2cnc3nccnn23)cc1 [AH20685],11,19,0,0,0,5,0,64,0,33
COc1cccc(C(=O)Nc2cccc(Oc3ccc4nc(NC(=O)C5CC5)cn4n3)c2)c1,99.2,19,23,0,96.2,3,27,92.9,0,0
CCCCc1nn2ncccc2c1-c1ccnc(Nc2ccc(N3CCN(C)CC3)cc2)n1 [GW684941],99.1,70,97,0,60,60,0,83,28,20
O=C(NC1CCN(c2ccnc(Nc3ccc(F)cc3)n2)C1)c1cc2ccccc2s1 (stereo not shown) [GSK1379716],32,0,0,19,0,0,10,0,23,38
CN(C)Cc1ccc(-c2ccc3c(Nc4ccc(Oc5ccccn5)cc4)ccnc3c2)o1 [GW567148],92.9,0,0,0,52,48,0,17,27,13
COc1cccc(NC(=O)NC2CCN(c3ccnc(Nc4cc(OC)c(OC)c(OC)c4)n3)C2)c1 (stereo not shown) [GSK1379763],14,21,34,2,43,0,62,0,25,23
Nc1ncc(-c2ccc3nccc(-c4ccncc4)c3c2)cc1S(=O)(=O)N1CCOCC1 [GSK1627798],20,0,0,0,0,0,0,0,0,22
Oc1cc(Nc2ccnc3cc(I)ccc23)ccc1F [GW552771],78,8,0,0,0,55,4,20,9,22
O=C(Nc1cccc(Oc2ccc3nc(NC(=O)C4CC4)cn3n2)c1)c1ccccc1C(F)(F)F,72,6,7,0,95.1,0,39,57,0,0
COC(=O)Nc1nc2cc(Oc3ccc(NC(=O)Nc4cc(C(F)(F)F)ccc4F)cn3)ccc2[nH]1.Cl.Cl [GW681170],92.9,0,0,11,99.8,22,47,36,21,0
Clc1ccc(-c2nn3ncccc3c2-c2ccnc(Nc3ccc4c(c3)OCCO4)n2)cc1 [GW829116],83,0,0,0,71,0,19,27,0,0
COC(=O)Nc1nc2ccc(Oc3ccc(NC(=O)Nc4cc(C(F)(F)F)ccc4F)cc3)cc2n1C.Cl [GW692089],65,0,0,53,99.2,1,33,28,49,0
Cc1ccc(C)c(NC(=O)NC2CCN(c3ccnc(Nc4ccc(F)cc4)n3)C2)c1 (stereo not shown) [GSK1379720],0,9,0,2,0,0,17,4,41,6
Nc1ncnc2c1nc(-c1ccccc1)n2-c1ccccc1 [SKF-97293],6,0,2,60,21,58,9,8,4,27
CN1CCN(Cc2cccc(-c3ccc4c(Nc5ccc(Oc6ccccc6)cc5)ccnc4c3)c2)CC1 [GW578342],95.2,0,0,12,21,0,38,58,0,27
COc1ccc(Nc2nccc(NCCNC(=O)c3cc4ccccc4s3)n2)cc1 [GSK1379896],19,0,0,1,0,0,0,0,0,27
O=C(Nc1ccccc1F)NC1CCN(c2ccnc(Nc3ccc(F)cc3)n2)CC1 [GSK1379800],5,0,28,0,0,0,0,0,21,23
O=C(Nc1n[nH]c2nc(-c3ccc(O)cc3)ccc12)C1CC1 [SB-710363],24,2,0,9,27,0,58,23,0,90.7
